# Test results reported in the supplement of paper PMC6555819.
# System: PXR:RXRa (NR concentration 270 nM, RXRa partner concentration 90 nM)
# Assay: PBM binding z-score (relative to random genomic background probes); higher = stronger binding; sequences stand for … in GC…GCGATTGACAGCGTAGAATGAAGG
# Summary of the method: (§1)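 Custom Agilent 4×180K protein-binding microarrays carried double-stranded probes. Their 34-nt variable regions held direct-repeat seeds, single-nucleotide variants, half-site ablations and random human genomic background sequences. Arrays were incubated 1 h with ligand-free nuclear receptor dimers in PBS pH 7.4, 2% milk, 0.02% Triton X-100, 1 mM DTT, 0.2 mg/mL BSA and 0.4 mg/ml salmon testes DNA. Antibodies against each partner (one per run) detected binding, and scanned fluorescence was regression-normalized. Binding z-scores use random background probes as reference.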
row,Sequence,PBM binding z-score
1,TAGCCTAGGTCATGGGGGCCAGTATAGTGTCGGC,3.01
2,ATCTCTAGGTAAAAGTTCAGGGAATCCCGAGGAT,1.96
3,CTCGAAAGGTCGTGCTCAGGTGTGTATACCAAAC,3.32
4,ACTTACGGGTCGACGAGGTTATAGCACGCGTATA,2.68
5,AGTCAAAGTTCTCTAGGTAACGTAAGATTCAGCT,0.000883
6,AGAATGCGGTTATACGTAGATCAGGGAAGAAAGT,-0.417
7,AGAATGAGGTTCAGATCAGGGAAACAGAATACAT,0.507
8,CCTACTGGGCCATCAGGTCACTGATATCAACGTT,1.44
9,CGTCCAAGGTCAGCAGGTTAGTGAAAGCGACGTG,2.75
10,CGTCCAAGGTGAATGCTAGGTCAGTGAAAGCATT,0.776
11,TGAATGAGGTTATAAGATCAGGGTACGTTGCAAA,1.17
12,TCTGCTAGCTCAACGATGGTCAGCTAATCTGCTA,-0.381
13,TCTTGTAGATCAAGCGGGTTAAGAAAGCCTGAGT,0.313
14,ATATGTAGGTTATTGGGTCATTCAGTTTGCGCAT,3.06
15,ATCTCTAGGTAACCAGTTCAGTGAAAGAGAGGAC,1.19
16,TCTTGTAGACCAAGCAGGTTAAGAAAGCCTGAGT,0.504
17,CCTACTGGGCCATTCAGAGCTCATTGATCATATG,-0.612
18,AGAATGAGGTTATTAAGATCAAGGAATTGCGGTC,1.37

# System: PXR homodimer (NR concentration 270 nM)
# Assay: as above
# Summary of the method: as §1
row,Sequence,PBM binding z-score
1,CAAACTAGGACAAGAGGTCAAAGTCCGCTTCCCG,2.97
2,GGAACAAGGGCAAAGTTGATAGCATCTGTCGACG,0.0632
3,ACTTACGGGTCAAAGAGGTTATAGCACGCGTATA,2.73
4,CCGACTGGGGCATAAGGTTACCAGAAGCCAGCCC,-0.64
5,ACTATTAGTTGAGACGAGAGCAACCGATAGGTTG,-0.273
6,TCGAGTAGGTTAGTCAGGGCATTCAGCCAACATA,0.204
7,TCGAGTAGGTGAGGGGCATTCAGAATGGCGTCGA,-0.342
8,ATATGTAGGTTAAGGTTCATTCAGGTTGGTTCGC,5.13
9,AGAATGAGGTTATTCGTAGATCAGGGAAGAAAGT,0.494
10,GCGACTGGGGCACAGCAGGTTACCATAAGGTTGG,-0.29
11,GGAACGCGGGCATTCGAGTTGATAGCATGGCGAT,-0.449
12,CCTACTGGGCTACGAAAGGTCATTGATTCAGTGA,1.74
13,ACTTACCGGTCAACGAGGTTATAGCACGCGTATA,1.42
14,CTCGAAAGGTCGTGCTCAGGTGAGGATACCAAAC,0.182
15,GCTATGAGTTGAAAGGGCAACCGAATGATTCTCG,-0.0077
16,ATTTGTAGGTTAAGGGTCATTCAGGTTGGTTCGC,3.82
17,TATTGTAGATCAAGCAGGTTAAGAAAGCCTGAGT,-0.248
18,CGTCATAGTTCAACTAAGGTAACGTAAAGCACGC,1.23
19,TGTCAAAGTTCAAAGGTAACCTAAGTATCCACAC,4.14
20,CGTCCATGGTCAGAGAGGTCAGTGAATGCCGAGT,1.73

row,Sequence,PBM binding z-score
1,ACTCGGAGGACAAAGGTCAGAGGTACGCCAGTGA,0.587
2,CTCGAAAGGTCGGTTTAGGTGAGTATACGGATAA,0.344
3,TAGCCTAGGTCATGGGGGCCAGTATAGTGTCGGC,0.254
4,ATCTCTAGGTAAAAGTTCAGGGAATCCCGAGGAT,1.15
5,CTCGAAAGGTCGTGCTCAGGTGTGTATACCAAAC,0.146
6,ACTTACGGGTCGACGAGGTTATAGCACGCGTATA,0.798
7,AGTCAAAGTTCTCTAGGTAACGTAAGATTCAGCT,0.167
8,AGAATGCGGTTATACGTAGATCAGGGAAGAAAGT,-0.318
9,AGAATGAGGTTCAGATCAGGGAAACAGAATACAT,0.222
10,CCTACTGGGCCATCAGGTCACTGATATCAACGTT,0.0492
11,CGTCCAAGGTCAGCAGGTTAGTGAAAGCGACGTG,0.49
12,CGTCCAAGGTGAATGCTAGGTCAGTGAAAGCATT,-0.645
13,TGAATGAGGTTATAAGATCAGGGTACGTTGCAAA,0.33
14,TCTGCTAGCTCAACGATGGTCAGCTAATCTGCTA,-0.501
15,TCTTGTAGATCAAGCGGGTTAAGAAAGCCTGAGT,-0.037
16,ATATGTAGGTTATTGGGTCATTCAGTTTGCGCAT,4.6
17,ATCTCTAGGTAACCAGTTCAGTGAAAGAGAGGAC,1.26
18,TCTTGTAGACCAAGCAGGTTAAGAAAGCCTGAGT,0.118
19,CCTACTGGGCCATTCAGAGCTCATTGATCATATG,-0.562
20,AGAATGAGGTTATTAAGATCAAGGAATTGCGGTC,0.527
